{"source": "ChEMBL document CHEMBL3988442", "about": "“University of Dundee, Small-Polar-MMV Screening Library” (2021)", "note": "Out of some 48,000 compounds screened, about 13,000 (27%) showed an effect of 50% or more. Some of the results follow."}
{"tested_on": "Wolbachia pipientis", "experiment": "Anti-Wolbachia Cell-Based Screen", "format": "functional", "parameters": "scale not given: in the data most compounds retested in dose-response had high values", "conditions": "5 µM", "units": {"Percent Effect": "%"}}
{"smiles": "NC(=O)NC1(C(=O)N2CCc3c(Cl)cccc3C2)CCCCC1", "Percent Effect": -13.57}
{"smiles": "O=C(O)C(F)(F)F.O=C(O)C(F)(F)F.c1cnc(N2C[C@H]3CCN(CCN4CCCC4)C[C@H]3C2)cn1", "Percent Effect": 87.36}
{"smiles": "CNc1cc(C)nc(-c2cc(NC)nc3[nH]ccc23)n1", "Percent Effect": 82.65}
{"smiles": "Cc1noc(C2CCCN(CC(=O)N3CCNC(=O)C3)C2)n1", "note": "(stereo not drawn)", "Percent Effect": 8.261}
{"smiles": "CNc1nc(N2C[C@H](NC(=O)CCOC)[C@@H](C3CC3)C2)nc2c1CCC2", "Percent Effect": -18.85}
{"smiles": "COc1cc(CN2CCN(c3cccc(OC)c3)C(=O)C2)cc(OC)c1", "Percent Effect": -15.09}
{"smiles": "COc1cc(C(=O)N(CCC#N)Cc2ccccn2)cc(OC)c1C", "Percent Effect": 1.954}
{"smiles": "COc1ccc2c(c1)OCC(CNC(=O)CCc1c(C)n[nH]c1C)C2", "note": "(stereo not drawn)", "Percent Effect": 2.391}
{"smiles": "O=C(Cc1cccc(F)c1F)NS(=O)(=O)c1ccc(Cl)cn1", "Percent Effect": 3.295}
{"smiles": "COCC(=O)N1CCc2nc(C(=O)Nc3cccnc3)sc2CC1", "Percent Effect": 1.921}
{"smiles": "Cc1cccc(CCC(=O)NCC2CCCN2c2cccnn2)c1", "note": "(stereo not drawn)", "Percent Effect": 7.373}
{"smiles": "COc1ccc2c(C)c(C(=O)NC3CCN(S(C)(=O)=O)CC3)oc2c1", "Percent Effect": 1.038}
{"smiles": "CCC(=O)Nc1ccc(F)cc1OC", "Percent Effect": -5.571}
{"smiles": "CCC1CCCN(S(=O)(=O)c2cnn(C)c2)C1", "note": "(stereo not drawn)", "Percent Effect": 12.29}
{"smiles": "CC1CN(CC2CCCCC2)CCN1c1ccc2nncn2n1", "note": "(stereo not drawn)", "Percent Effect": -9.658}
{"smiles": "O=C(CCc1ccco1)NS(=O)(=O)Cc1ccon1", "Percent Effect": -7.253}
{"smiles": "FC(F)Oc1ccc(CN2CCOC3(CCOCC3)C2)cc1Cl", "Percent Effect": 7.261}
{"smiles": "CCOCc1ncn2c1CN(C(=O)Nc1ccccc1CC)CC2", "Percent Effect": 104.8}
{"smiles": "O=C(NCC1CCOC1)c1cc(-c2ccc(F)cc2)[nH]n1", "note": "(stereo not drawn)", "Percent Effect": -3.417}
{"smiles": "CN(C)Cc1nc(-n2cnc(C(=O)NC3CCCC3)c2)n2ccccc12", "Percent Effect": 115.9}
{"smiles": "CN(C)C(=O)COCc1cncc2c1CCN(Cc1ccccc1)C2.O=C(O)C(F)(F)F.O=C(O)C(F)(F)F", "Percent Effect": -0.7445}
{"smiles": "CN(C)C(=O)CN1CCN(C(=O)C2CSc3ccccc3O2)CC1", "note": "(stereo not drawn)", "Percent Effect": -6.188}
{"smiles": "CO[C@H]1CCN(S(=O)(=O)c2cn(C)cn2)[C@H]1Cc1ccncc1", "Percent Effect": -4.113}
{"smiles": "Cc1ncc(-c2ccnc(NCCc3ccc(F)cc3)n2)c(=O)[nH]1", "Percent Effect": 69.11}
{"smiles": "O=C(Cc1nc(-c2ccncc2)n[nH]1)N1CCOCC1", "Percent Effect": 104.3}
{"smiles": "CC(C)Cc1cc(C(=O)O)nc2[nH]c(=O)[nH]c(=O)c12", "Percent Effect": 118.2}
{"smiles": "CN1CCC(NC(=O)Cc2csc(C(C)(C)C)n2)CC1", "Percent Effect": -5.316}
{"smiles": "COc1ccc(C(=O)N2CC[C@@H]3[C@H](CC2)N(C)CCS3(=O)=O)cc1.O=C(O)C(F)(F)F", "Percent Effect": 3.653}
{"smiles": "O=C(NCC1Cn2nnc(-c3ccncc3)c2CO1)c1ccsc1.O=C(O)C(F)(F)F", "note": "(stereo not drawn)", "Percent Effect": -1.201}
{"smiles": "CS(=O)(=O)NC1CCN(C(=O)c2ccc(Br)o2)C1", "note": "(stereo not drawn)", "Percent Effect": -2.031}
{"smiles": "CCN(Cc1csc(C)n1)c1cccc(CO)c1", "Percent Effect": 19.84}
{"smiles": "CNS(=O)(=O)c1ccc(CN2CCN(Cc3ncccc3C)CC2)cc1", "Percent Effect": 2.71}
{"smiles": "CNC(=O)CCc1cc(C2CCNCC2)nc(C)n1.Cl.Cl", "Percent Effect": 115.3}
{"smiles": "COCCN(c1ccncc1)S(=O)(=O)c1cc(C)cc(F)c1", "Percent Effect": -2.462}
{"smiles": "Cc1oc(C(=O)Nc2cccc(Cl)c2C)cc1S(N)(=O)=O", "Percent Effect": 64.05}
{"smiles": "COCc1ccc(C(=O)N2CCCN(Cc3ccc(F)cc3)CC2)s1", "Percent Effect": 2.247}
{"smiles": "CC(C(=O)NCC(C)(C)c1ccc2c(c1)OCCO2)n1cncn1", "note": "(stereo not drawn)", "Percent Effect": 97.81}
{"smiles": "O=S(=O)(CCCN1CCOC(Cn2cccn2)C1)c1ccccc1", "note": "(stereo not drawn)", "Percent Effect": 7.752}
{"smiles": "CC(C)C(=O)N1CCN(CCOc2cccc(C#N)c2)CC1", "Percent Effect": 22.03}
{"smiles": "CCN1CC2(CCN(C(=O)N(C)C)CC2)COc2ccccc2S1(=O)=O", "Percent Effect": 88.03}
{"smiles": "Clc1snnc1CN1CCCC(Cn2cncn2)C1", "note": "(stereo not drawn)", "Percent Effect": 3.779}
{"smiles": "O=C1NCc2ccccc2CC12CCN(Cc1ccccc1Cl)CC2", "Percent Effect": 119.1}
{"smiles": "CCOC(=O)CCC(=O)N1CCC(Oc2ncccc2Cl)CC1", "Percent Effect": 1.106}
{"smiles": "CN(c1ccc(F)c(F)c1)S(=O)(=O)c1cc2c(c(C(=O)O)c1)OCCO2", "Percent Effect": -16.04}
{"smiles": "COC(=O)c1cc(CN2CCN(c3nc(C)cnc3C)CC2)ccc1O", "Percent Effect": -22.17}
{"smiles": "CCC1=N[C@@]2(CC[C@@H]3CN(Cc4cccc(Cl)c4)C[C@@H]32)C(=O)N1C.O=C(O)C(F)(F)F", "Percent Effect": 95.01}
{"smiles": "CCNC(=O)[C@@H]1CCCN1C1(C(=O)NC)CCC1.Cl", "Percent Effect": 0.1969}
{"smiles": "COC1CCN(C(=O)C2CCCC2)CC(=O)N(C)c2ccccc21", "note": "(stereo not drawn)", "Percent Effect": 111}
{"smiles": "Cc1nn(C)c(C)c1C1COCCN1C(=O)c1n[nH]c2ccccc12", "note": "(stereo not drawn)", "Percent Effect": 16.5}
{"smiles": "Cc1cc(CC(=O)NCC(O)COc2ccc(F)c(F)c2)no1", "note": "(stereo not drawn)", "Percent Effect": -5.317}
{"smiles": "Cc1ccc(C)c(C(NC(=O)C2CC2)c2cccnc2)c1", "note": "(stereo not drawn)", "Percent Effect": -2.241}
{"smiles": "CN(C)C(C(=O)N1CCC(N2CCSCC2)CC1)c1ccccc1F", "note": "(stereo not drawn)", "Percent Effect": 11.01}
{"smiles": "COCC(O)CN1CCC(NC(=O)c2cscc2C)CC1", "note": "(stereo not drawn)", "Percent Effect": -6.433}
